This note sets out measurements from PubChem BioAssay (NCATS).

A short description of assay [1]: Cell Viability - N2a (AID 540).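 Also: plate controls were DMSO alone for no effect and tamoxifen control for full effect; nearly all actives have a fitted effect of over 45% in size.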 The conditions noted are these: N2a mouse neuroblastoma cell viability; activity change, negative = cytotoxicity: at 92.2 µM (top of the series). The method, boiled down: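 Mouse neuroblastoma N2a cells, 1500/well, exposed to compounds 40 h at 37 °C in complete medium. Viability measured as cellular ATP by CellTiter-Glo luminescence; AC50 from Hill fits of concentration-response.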

A short description of assay [2]: Cell Viability - SH-SY5Y (AID 544).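 Also: 0% = DMSO alone and -100% = 100 µM tamoxifen; nearly all actives have a fitted effect of over 55% in size.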 The conditions noted are these: SH-SY5Y neuroblastoma cell viability; viability change, negative = cytotoxic: at 92.2 µM (top of the series). The gist of the method: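 SH-SY5Y human neuroblastoma cells (1500/well) incubated 5 h, then compound-treated 40 h at 37 °C in complete medium. Viability read as intracellular ATP by CellTiter-Glo luminescence after 20 min; AC50 from Hill-equation fits of qHTS concentration-response.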

Assay [3] is described as follows: Cell Viability - Renal Proximal Tubule (AID 545).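 Also: 0% = DMSO only and -100% = 100 µM tamoxifen; nearly all actives have a fitted effect of over 40% in size.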 The gist of the method:
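Viability taken as intracellular ATP (CellTiter-Glo luminescence) after 40 hr, 37 °C compound treatment of primary proximal tubule cells from rat kidney, 1000 cells/well; Hill-equation fits of qHTS concentration-response data gave AC50.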

The target in assay [4] is Cytochrome P450 3A4 (Homo sapiens) (UniProt P08684). As to the kind of experiment: qHTS Assay for Inhibitors and Substrates of Cytochrome P450 3A4 (AID 884). Also: nearly all actives have a fitted effect of over 50% in size. Also: potency is read from the fitted curve at half-maximal effect. The method, boiled down:
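20 nM human CYP3A4 with 25 uM Luciferin-PPXE (at KM) in 200 mM KPO4, preincubated 10 min with compound; NADPH regeneration started a 60 min RT reaction. Luciferin detected by luminescence, normalized to 57 uM ketoconazole as full inhibition.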

Assay [5] is described as follows: Cell Viability - LYMP2-001 (AID 921).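 Also: 0% = DMSO only and full inhibition = tetraoctylammonium bromide control wells; nearly all actives have a fitted effect of over 70% in size.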 The method, boiled down: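 Cellular ATP loss read by luciferase luminescence after 24 h compound exposure at 37 C in complete medium. LYMP2-001 lymphoblastoid cells, 2500/well; qHTS concentration-response data fitted with Hill equation for AC50.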
Assay [6] is described as follows: Cell Viability - LYMP2-003 (AID 965).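 Also: cells exposed to compounds for 24 h before reading; 0% = DMSO only and full effect = 92 µM tetraoctylammonium bromide; nearly all actives have a fitted effect of over 50% in size.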 The method, boiled down: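 CellTiter-Glo luminescence quantified ATP loss after 24 h compound treatment of LYMP2-003 lymphoblastoid cells at 37 C. Titration series were fitted with the standard Hill equation to give AC50.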
Assay [7] is described as follows: Cell Viability - LYMP2-015 (AID 971).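 Also: 0% = DMSO only and full effect = 92 µM tetraoctylammonium bromide; nearly all actives have a fitted effect of over 55% in size.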 The gist of the method: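 LYMP2-015 human lymphoblastoid cells (2500/well) in complete medium, compound-treated 24 h at 37 C; viability read as cellular ATP by CellTiter-Glo luminescence after 30 min at room temperature. AC50 from Hill-equation fits of qHTS concentration-response data.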
Assay [8] can be described thus: Cell Viability - LYMP2-019 (AID 973).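 Also: 0% = DMSO alone and full effect = 92 µM tetraoctylammonium bromide; nearly all actives have a fitted effect of over 55% in size.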 The method, boiled down: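 Human lymphoblastoid LYMP2-019 cells (2500/well) preincubated 5 h at 37 C, then treated 24 h at 37 C in complete medium. Viability by CellTiter-Glo ATP luminescence after 30 min at room temperature; AC50 from Hill fits.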
Assay [9] can be described thus: Cell Viability - LYMP2-002 (AID 977).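 Also: plate controls were DMSO only for no effect and 92 µM tetraoctylammonium bromide for full effect.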 The method, boiled down: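 Luminescent ATP readout (CellTiter-Glo, 30 min room temperature) after 24 h compound exposure at 37 C of a human lymphoblastoid line, 2500 cells/well. AC50 values derived by standard Hill fitting of qHTS concentration-response data.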
A short description of assay [10]: Cell Viability - LYMP2-008 (AID 980). Also: % is scaled to controls: 0 for no effect and ±100 for the full control effect; nearly all actives have a fitted effect of over 60% in size. The gist of the method: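 LYMP2-008 lymphoblastoid cells (2500/well) plated 5 h, then treated 24 h at 37 C in complete medium. Viability read as intracellular ATP by CellTiter-Glo luminescence after 30 min at room temperature; AC50 from Hill fits.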
A short description of assay [11]: Cell Viability - LYMP2-010 (AID 981). Also: % is scaled to controls: 0 for no effect and ±100 for the full control effect; nearly all actives have a fitted effect of over 55% in size. The gist of the method:
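Human lymphoblastoid LYMP2-010 cells (2500/well) treated 24 h at 37 C in complete medium; viability read as intracellular ATP by CellTiter-Glo luminescence. AC50 from Hill fits of concentration-response data; tetraoctylammonium bromide positive control.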

Assay [12] is described as follows: Cell Viability - LYMP2-012 (AID 982).
The nature of assay [13]: Cell Viability - LYMP2-020 (AID 986). The method, boiled down: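 Human lymphoblastoid LYMP2-020 cells (2500/well) preincubated 5 h at 37 C, then treated 24 h at 37 C. Viability measured as intracellular ATP by CellTiter-Glo luminescence after 30 min at room temperature; AC50 from Hill fits.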
The nature of assay [14]: Cell Viability - LYMP2-022 (AID 987). The method, boiled down:
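LYMP2-022 lymphoblastoid cells (2500/well, complete medium) were treated with compounds for 24 hours at 37 C; intracellular ATP was then read by CellTiter-Glo luminescence after 30 min at room temperature. AC50 values were derived from Hill-equation fits.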

The nature of assay [15]: Cell Viability - LYMP1-002 - Assay at 40 hr (AID 994).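 Also: 0% = DMSO only and full inhibition = 92 µM tetraoctylammonium bromide; nearly all actives have a fitted effect of over 60% in size.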 The gist of the method:
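LYMP1-002 human lymphoblastoid cells (2500/well, complete medium) were treated with compounds for 40 hr at 37 C. Intracellular ATP was measured by CellTiter-Glo luminescence, and AC50 values came from Hill-equation fits of concentration-response data; tetraoctylammonium bromide was the positive control.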

Assay [16] can be described thus: qHTS assay for small molecule agonists of retinoid X receptor alpha signaling (AID 588544). The conditions noted are these: HEK293T RXRa-UAS-bla, beta-lactamase reporter, 18 h; 530 nm emission.
The nature of assay [17]: qHTS assay for small molecule antagonists of retinoid X receptor alpha signaling (AID 588546; active = well fitted inhibition curve with a large enough effect in the signal ratio, with a control signal flat, not every such curve was filed as active; the % refers to the signal ratio;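 also: cells stimulated with 9-cis-retinoic acid as agonist; % is scaled to controls: 0 for no effect and ±100 for the full control effect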). Conditions: HEK293T RXRa-UAS-bla, beta-lactamase ratio, antagonist mode; measured here: W530 green channel, cytotoxicity proxy. The method, boiled down:
(§1)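 Beta-lactamase reporter inhibition, read as CCF4 fluorescence ratio (ex 405, em 460/530 nm) after 2 h at RT. HEK293T UAS-bla cells, 2500/well, were stimulated with 9-cis-RA at 500 or 100 nM final alongside test compound for 18 h at 37 C.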

The target of assay [18] is Retinoic acid receptor RXR-alpha (Homo sapiens) (UniProt P19793). The assay is described as above. Conditions: HEK293T RXRa-UAS-bla, beta-lactamase ratio, antagonist mode. The method, boiled down: as §1
Assay [19] deals with Tumor necrosis factor (Homo sapiens) (UniProt P01375). In words: qHTS assay to identify small molecules that stimulate Tumor Necrosis Factor-alpha (TNF-alpha) secretion (AID 651757; active = well fitted curve in the direction sought with a large enough effect in the signal ratio; the % refers to the signal ratio; also: 0% is about no effect). The gist of the method:
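THP-1 cells (3000/well) exposed to compounds 17 hrs at 37 C. Secreted TNF-alpha detected by HTRF with cryptate- and XL665-labeled anti-TNF-alpha antibodies after 3 hr at room temperature.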

Assay [20] is described as follows: qHTS assay for small molecule antagonists of the retinoid-related orphan receptor gamma (ROR-gamma) signaling pathway - cell viability counter screen (AID 720652; active = well fitted curve in the direction sought with a large enough effect in the repeat runs; an effect the other way counts as inactive or inconclusive;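 also: CHO reporter cells with doxycycline-induced ROR-gamma expression; compound exposure lasted 16 hr before ATP read; % is scaled to controls: 0 for no effect and ±100 for the full control effect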). The method, boiled down:
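CHO cells carrying TET-inducible ROR and RORE-luciferase reporter, plated 5 hr, then dosed with compound plus doxycycline. After 16 hr at 37 C, viability read as intracellular ATP by CellTiter-Glo luminescence.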

“And” between values parts separate entries of the source, which are not always exact repeats. Equal entries are not always repeated. Results filed as inconclusive are left out. The source made the active and inactive calls. Unless noted, calls follow the shape of the dose curve; as a rule, active = well fitted curve in the direction sought with a large enough effect; inconclusive = small, poorly fitted or top-dose-only effect, or another doubt; inactive = no such curve, though single readings can be large; an effect the other way counts as inactive or inconclusive.

Retinoic acid receptor RXR-alpha (Homo sapiens), sequence (P19793 whole entry, looked up): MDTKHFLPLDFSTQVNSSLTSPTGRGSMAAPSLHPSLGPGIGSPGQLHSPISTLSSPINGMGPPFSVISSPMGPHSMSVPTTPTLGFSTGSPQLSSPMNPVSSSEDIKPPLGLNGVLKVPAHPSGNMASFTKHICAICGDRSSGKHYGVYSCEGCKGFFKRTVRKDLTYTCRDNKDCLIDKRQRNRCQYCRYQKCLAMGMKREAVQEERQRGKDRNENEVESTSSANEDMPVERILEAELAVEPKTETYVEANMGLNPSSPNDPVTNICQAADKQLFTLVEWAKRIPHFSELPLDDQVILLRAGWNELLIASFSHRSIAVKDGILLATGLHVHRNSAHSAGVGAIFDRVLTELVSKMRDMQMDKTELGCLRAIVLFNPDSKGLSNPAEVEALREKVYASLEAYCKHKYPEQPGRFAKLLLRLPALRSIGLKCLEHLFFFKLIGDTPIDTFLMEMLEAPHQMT
Cytochrome P450 3A4 (Homo sapiens), sequence (P08684 whole entry, looked up): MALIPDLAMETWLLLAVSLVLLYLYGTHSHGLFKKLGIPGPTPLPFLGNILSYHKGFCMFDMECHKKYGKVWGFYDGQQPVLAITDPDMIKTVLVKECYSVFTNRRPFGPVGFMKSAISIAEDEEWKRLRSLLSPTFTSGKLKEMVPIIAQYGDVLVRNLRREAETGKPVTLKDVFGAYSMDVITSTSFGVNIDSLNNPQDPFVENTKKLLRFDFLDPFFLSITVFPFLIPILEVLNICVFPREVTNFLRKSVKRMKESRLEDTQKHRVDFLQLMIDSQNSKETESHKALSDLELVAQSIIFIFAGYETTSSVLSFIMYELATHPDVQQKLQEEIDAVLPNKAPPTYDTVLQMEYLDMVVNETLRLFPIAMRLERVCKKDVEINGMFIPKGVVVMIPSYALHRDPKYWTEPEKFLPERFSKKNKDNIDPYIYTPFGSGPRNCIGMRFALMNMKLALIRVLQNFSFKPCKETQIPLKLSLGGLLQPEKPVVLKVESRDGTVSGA
Tumor necrosis factor (Homo sapiens), sequence (P01375 whole entry, looked up): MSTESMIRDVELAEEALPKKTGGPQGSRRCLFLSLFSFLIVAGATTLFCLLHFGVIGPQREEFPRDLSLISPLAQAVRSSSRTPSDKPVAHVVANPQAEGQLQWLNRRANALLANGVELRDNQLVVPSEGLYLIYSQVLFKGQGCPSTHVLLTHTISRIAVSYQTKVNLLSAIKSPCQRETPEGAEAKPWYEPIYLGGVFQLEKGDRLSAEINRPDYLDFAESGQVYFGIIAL

For `N#CCCC#N`, the Potency result in assay [1], in assay [2], in assay [4], in assay [5], in assay [6] and in [7] was “inactive” each time. The Potency result in [8], in assay [9], in [10], in assay [11], in [12] and in [13] was “inactive” each time. The Potency result in assay [14], in [15] and in assay [20] was “inactive” throughout. For the same compound, the outcome in [3] and in [19] was inactive. Besides, the results for the max response in assay [16], in assay [17] and in assay [18] were -20.2%, -8.53% and 23.2% (inactive), respectively.

`S=C1NCCN1`: the Potency result in assay [1], in assay [2], in assay [4], in assay [5], in [6] and in assay [7] was “inactive” throughout. In addition, the Potency entry in assay [8], in assay [9], in assay [10], in [11], in assay [12] and in assay [13] was “inactive” in each case. Besides, the Potency result in assay [14], in [15] and in [20] was “inactive” in each case. The result in [3] and in [19] was inactive. Moreover, the max response is -9.74% and -4.86% in assay [16]; -7.1% and 12.2% in assay [17]; -12.1% (inactive) and 9.5% (inactive) in assay [18].

In the case of `C=C(C)CCl`, the Potency entry in assay [1], in assay [2], in assay [4], in assay [5], in assay [6] and in assay [7] was “inactive” throughout. Besides, the Potency result in [8], in assay [9], in assay [10], in [11], in [12] and in [13] was “inactive” each time. Also, the Potency result in assay [14], in [15] and in assay [20] was “inactive” throughout. The result in [3] and in assay [19] was inactive. Besides, the max response in assay [16] was -6%; in assay [17] it was -2.4%; in assay [18] it was 1.96% (inactive).

Consider `Nc1ccccc1-c1ccccc1`, for which the Potency result in [1], in [2], in assay [4], in assay [5], in [6] and in [7] was “inactive” in each case. The Potency result in [8], in [10], in assay [11], in assay [13], in [15] and in assay [20] was “inactive” each time. Also, the call in assay [3] and in assay [19] was inactive. The max response in assay [16] is 14.6%; in assay [17], -0.398%; in [18] it was -19.9% (inactive).

With `ClCCCCl`, the Potency entry in [1], in assay [2], in [4], in [5], in assay [6] and in assay [7] was “inactive” each time. Also, the Potency result in assay [8], in assay [9], in assay [10], in [11], in assay [12] and in assay [13] was “inactive” throughout. The Potency result in assay [14], in assay [15] and in [20] was “inactive” each time. In addition, the result in assay [3] and in assay [19] was inactive. The max response in assay [16] is 1.73%; in [17], -7.74%; in assay [18], 9.28% (inactive).

With `C=C(Cl)CSC(=S)N(CC)CC`, the Potency result in assay [1], in assay [2], in assay [5], in [7], in [9] and in assay [12] was “inactive” each time. Further, the Potency result in [15] and in [20] was “inactive” in each case. Further, the result in assay [3] and in assay [19] was inactive. In addition, the max response in [16] is -16.2%; in assay [17], -2.71%; in assay [18] it was 1.31% (inactive).

As to `S=c1[nH]c2ccccc2[nH]1`, the Potency result in assay [1], in assay [2], in assay [5], in [6], in assay [7] and in [8] was “inactive” in each case. Moreover, the Potency result in [9], in [10], in [11], in [12], in assay [13] and in [14] was “inactive” throughout. Besides, the Potency entry in [15] and in assay [20] was “inactive” each time. In addition, the compound was called inactive in assay [3]. Besides, the Potency in [4] is 10 µM (active). Further, the figures for the max response in [16], in assay [17] and in [18] were 8.12%, -17.8% and 5.37% (inactive), respectively.

Turning to `CCCCCOC(=O)c1ccccc1C(=O)OCCCCC`, the Potency result in assay [1], in assay [2], in assay [5], in [6], in assay [7] and in assay [8] was “inactive” each time. The Potency entry in assay [9], in assay [10], in [11], in assay [12], in assay [13] and in [14] was “inactive” throughout. Further, the Potency entry in [15] and in [20] was “inactive” in each case. Besides, the compound was called inactive in assay [3] and in assay [19]. Besides, the max response in assay [16] was -10.9% and 3.25%; in assay [17] it was -5.52%; in assay [18] it was -6.11% (inactive).
